Measured values published in PubChem BioAssay AID2810 (NMMLSC, 2010).
Screen size: about 1,200 compounds; about 65 (5%) were called active. This is one part of a sample in which actives are shown more often than they occur.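 The calls were made as follows: active = at either tested dose, response and 90th-percentile vesicle-stain brightness of CD8 cells under set limits and under 9% cells vesicle-bound; inactive = the rest.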

Assay: modulators of CD8 T cell-vesicle binding, confirmation, cherry-picked primary hits, two concentrations (AID 2810);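 also: lower values mean blocking of vesicle binding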;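 as to percent response (vesicle binding): ratio of mean FL2 vesicle stain of CD8+ cells to that row's control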
Conditions: 2C CD8+ T cell-vesicle binding, flow cytometry; for double positive events: CD8+/vesicle+ events
[1] = at 15.4 µM, stronger effect = lower value

SMILES | double positive events (at 7.7 µM) | double positive events [1] | percent response (vesicle binding) [1] | percent response (vesicle binding) (response, at 7.7 µM)
COc1ccc([C@H]2CC(=O)C=C(c3ccc4c5c(cccc35)CC4)C2)cc1 | 6.5% | 29.8% | 626% (inactive) | 271%
CCN1CCN(c2ccc(NC(=O)c3cc4ccccc4cc3OC)cc2C)CC1 | 21.2% | 1.8% | 55.9% (active) | 373%
COc1ccc(CCCC(=O)NC(C)c2ccccc2)cc1 (stereo unspecified) | 12.2% | 15.2% | 93.8% (inactive) | 104%
C/C(=N\NC(=O)c1ccc(Br)o1)c1cc2c(cc1NC(=O)CCC(=O)O)OCO2 | 36.2% | 13.6% | 208% (inactive) | 305%
CCn1cc(CNC(=O)c2ccc(Cl)c([N+](=O)[O-])c2)c(C)n1 | 18.4% | 8.4% | 244% (inactive) | 301%
CCN(CC)CCNC(=O)CCCNC(=O)Cn1cnc2sc(C)c(C)c2c1=O | 39.3% | 4.7% | 131% (inactive) | 375%
Cc1ccc(C(=O)NCc2ccco2)o1 | 10.5% | 20.1% | 586% (inactive) | 368%
Cc1ccc(S(=O)(=O)N2CCC(NC(=O)c3ccccc3)CC2)cc1 | 28.6% | 28.6% | 425% (inactive) | 558%
COc1ccc(N(CC(=O)O)S(C)(=O)=O)cc1OC | 24.1% | 30.5% | 229% (inactive) | 691%
O=C(NCc1ccncc1)C(=O)NCC(c1ccco1)N1CCN(c2ccccc2F)CC1 (stereo unspecified) | 28.7% | 13.3% | 251% (inactive) | 276%
CC(=O)c1ccc(-c2csc(N3CCC(C(N)=O)CC3)n2)cc1 | 15.1% | 4.6% | 28.3% (active) | 132%
CCCCCCCCn1c2c(c(=N)c3c1CCC3)CCCC2 | 1.8% | 5.8% | 46.9% (active) | 54.6%
CCSc1nnc(NC(=O)c2ccc(F)c(S(=O)(=O)N3CCOCC3)c2)s1 | 23.7% | 34.2% | 203% (inactive) | 209%
O=C(NCc1cccnc1)C(=O)NCC(c1ccco1)N1CCN(c2ccccc2)CC1 (stereo unspecified) | 20.2% | 6.1% | 135% (inactive) | 202%
O=C(Nc1ccccc1)N1CCc2c([nH]c3ccccc23)C1C(F)(F)F (stereo unspecified) | 14% | 38.4% | 145% (inactive) | 187%
O=C(CN1C(=O)COc2ccc(S(=O)(=O)N3CCCC3)cc21)NC1CC1 | 21.1% | 16.7% | 459% (inactive) | 268%
COC(=O)CN1C(=S)N(C)C(=O)C1CC(=O)Nc1ccccc1 (stereo unspecified) | 18.9% | 12.8% | 120% (inactive) | 896%

SMILES | double positive events (at 7.7 µM) | double positive events [1] | percent response (vesicle binding) [1] | percent response (vesicle binding) (response, at 7.7 µM)
O=C(N/N=C/c1ccc(OCc2ccccc2)cc1)c1cccs1 | 12.1% | 18.5% | 272% (inactive) | 428%
O=C(Nc1nc2ccccc2n1CCN1CCOCC1)c1ccc(Cn2cc([N+](=O)[O-])cn2)o1 | 23.6% | 23.8% | 145% (inactive) | 260%
COc1ccc(C(=O)C(C)OC(=O)c2sc(C)nc2C)cc1 (stereo unspecified) | 12.6% | 13.7% | 349% (inactive) | 113%
CCC1(C)NC(=O)N(CC(=O)N2N=C(c3ccccc3)CC2c2ccc(OC)cc2)C1=O (stereo unspecified) | 9.6% | 30.9% | 413% (inactive) | 134%
COc1ccc(Cl)cc1NS(=O)(=O)c1cccc(C(=O)NCC(C)(C)N2CCOCC2)c1 | 20.7% | 18.3% | 317% (inactive) | 710%
CCCCn1c(-c2ccccc2)nnc1-c1ccccc1 | 37.8% | 9.3% | 150% (inactive) | 219%
Cc1c(NS(=O)(=O)CC23CCC(CC2=O)C3(C)C)c(=O)n(-c2ccccc2)n1C (stereo unspecified) | 14.2% | 1.9% | 37.7% (active) | 260%
Cc1ccc2oc(=O)c(/C=C(\O)c3sc(C)nc3C)nc2c1 | 17.5% | 0.7% | 16.1% (active) | 163%
CC(=O)Nc1ccccc1OC(C)C(=O)NC(C)c1ccc(F)cc1 (stereo unspecified) | 9.2% | 9% | 114% (inactive) | 420%
CCOC(=O)C1(Cc2cccc(OC)c2)CCN(Cc2ccc3c(c2)OCCO3)CC1 | 13% | 17.1% | 114% (inactive) | 148%
Cc1ccc(C(=O)NC(C)CCc2ccccc2)cc1[N+](=O)[O-] (stereo unspecified) | 27% | 32.4% | 199% (inactive) | 481%
CCCOc1ccc(C2=CC(=O)C[C@H](c3ccc(OC)cc3)C2)cc1 | 11% | 10.3% | 69.4% (inactive) | 126%
COc1ccc(-c2cc(CNS(=O)(=O)c3ccc(NC(C)=O)cc3)on2)cc1 | 23.7% | 2.2% | 18.8% (active) | 277%
CCOC(=O)c1sc(NC(=O)CSc2ncn[nH]2)c(C#N)c1C | 36.7% | 26.4% | 617% (inactive) | 394%
COc1ccccc1NC(=O)Cn1cnc2sc(C)c(S(=O)(=O)N3CCCCC3)c2c1=O | 11.3% | 5.5% | 109% (inactive) | 197%
O=C(N/N=C/c1cccc(OCc2ccccc2)c1)c1ccc(Br)cc1 | 9.6% | 0.9% | 36% (active) | 128%
CC(=O)Nc1ccc(S(=O)(=O)NC2CCSc3ccccc32)cc1 (stereo unspecified) | 13.6% | 10.4% | 146% (inactive) | 238%
